Reference: PubChem BioAssay
For some assays here: Entries with a potency or affinity are not part of this list. Active and inactive are the calls of the source. Unless noted, the rule behind the calls is not given here.

How the values were obtained:
[1] = antimalarial activity against Dd2 strain (AID 2302;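 active = growth inhibition above 50% at the single 2 µM test dose, taken to imply half-maximal potency below 2 µM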;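 note: 0% = DMSO untreated growth and 100% = chloroquine plus artemisinin killed control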); settings: P. falciparum Dd2 in RBCs, LDH growth readout, 72 h; at 2 µM; active compounds read high
[2] = HepG2 cytotoxicity, primary screen, cytotoxicity control for P. falciparum antimalarial project, cell-based, ATP luminescence (AID 2303;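 active = inhibition above 50%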;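 note: 0% = DMSO wells and 100% = digitonin-killed cells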); settings: HepG2 viability, 24-48 h, at 10 µM, active compounds read high
[3] = target: L-lactate dehydrogenase (Plasmodium falciparum (isolate CDC / Honduras)) (UniProt Q27743); test: PfLDH activity inhibition – cell lysate, 3D7 strain, counter-screen for P. falciparum growth inhibition project (AID 2304);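 note: 0% = vehicle and 100% = reference inhibitor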; settings: P. falciparum 3D7 crude extract, LDH APAD/NBT absorbance; at 2 µM; active compounds read high
[4] = inhibition of 3D7 malaria parasite growth – strain 3D7 (AID 2306);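 note: 0% = DMSO wells and 100% = chloroquine plus artemisinin control wells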; settings: P. falciparum 3D7 erythrocytic growth, LDH absorbance, 72 h; at 2 µM; active compounds read high
[5] = target: Calcium-dependent protein kinase 1 (Plasmodium falciparum (isolate 3D7)) (UniProt P62344); test: PfCDPK1 kinase inhibitors, biochemical, TCAMS library (AID 1159585; cut-off not given, nearly all actives have IC50 up to about 0.98 µM;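 note: inhibitors leave more ATP so luminescence rises with inhibition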); settings: recombinant PfCDPK1, Kinase-Glo ATP depletion luminescence
[6] = target: Plasmodium falciparum protein kinase 6 (PK6, PF3D7_1337100) (UniProt Q8IDW1); test: PfPK6 kinase inhibitors, biochemical, TCAMS library (AID 1159586); settings: recombinant PfPK6, Kinase-Glo ATP depletion luminescence
[7] = target: Protein kinase 7 (PK7), Plasmodium falciparum 3D7 (PF3D7_0213400) (UniProt Q7YTF7); test: inhibition of Plasmodium PK7 catalytic activity – biochemical, TCAMS antimalarial set, Kinase-Glo luminescence (AID 1159587); settings: recombinant PfPK7, Kinase-Glo ATP depletion luminescence
[8] = target: Calcium-dependent protein kinase 4 (Plasmodium falciparum (isolate 3D7)) (UniProt Q8IBS5); test: PfCDPK4 kinase inhibitors, biochemical, TCAMS library (AID 1159588; cut-off not given, nearly all actives have IC50 up to about 0.91 µM); settings: recombinant PfCDPK4, Kinase-Glo ATP depletion luminescence
Chain of Calcium-dependent protein kinase 4 (Plasmodium falciparum (isolate 3D7)) (Q8IBS5 whole entry, looked up): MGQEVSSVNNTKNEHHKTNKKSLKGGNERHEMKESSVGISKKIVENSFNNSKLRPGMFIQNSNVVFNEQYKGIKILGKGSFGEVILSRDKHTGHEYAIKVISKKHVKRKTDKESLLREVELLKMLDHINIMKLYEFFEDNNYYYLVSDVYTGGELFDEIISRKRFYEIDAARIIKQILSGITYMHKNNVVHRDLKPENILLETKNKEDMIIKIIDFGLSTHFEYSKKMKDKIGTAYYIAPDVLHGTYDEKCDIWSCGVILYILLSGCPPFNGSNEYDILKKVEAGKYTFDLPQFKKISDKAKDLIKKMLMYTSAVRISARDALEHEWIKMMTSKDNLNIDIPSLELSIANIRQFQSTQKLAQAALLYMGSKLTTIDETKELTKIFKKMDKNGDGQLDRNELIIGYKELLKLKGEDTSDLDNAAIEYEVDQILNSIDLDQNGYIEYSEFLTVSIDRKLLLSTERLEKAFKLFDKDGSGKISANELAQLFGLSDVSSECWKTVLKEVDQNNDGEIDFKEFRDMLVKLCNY

Chain of L-lactate dehydrogenase (Plasmodium falciparum (isolate CDC / Honduras)) (Q27743 whole entry, looked up): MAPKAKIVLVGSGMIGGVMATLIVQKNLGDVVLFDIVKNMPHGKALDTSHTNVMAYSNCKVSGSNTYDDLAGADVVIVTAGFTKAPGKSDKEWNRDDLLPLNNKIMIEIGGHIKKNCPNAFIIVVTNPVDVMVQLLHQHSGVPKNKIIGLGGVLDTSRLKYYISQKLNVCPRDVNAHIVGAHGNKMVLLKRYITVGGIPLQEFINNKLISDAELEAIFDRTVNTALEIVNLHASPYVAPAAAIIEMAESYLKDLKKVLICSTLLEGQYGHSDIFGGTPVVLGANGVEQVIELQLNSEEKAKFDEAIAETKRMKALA
Chain of Calcium-dependent protein kinase 1 (Plasmodium falciparum (isolate 3D7)) (P62344 whole entry, looked up): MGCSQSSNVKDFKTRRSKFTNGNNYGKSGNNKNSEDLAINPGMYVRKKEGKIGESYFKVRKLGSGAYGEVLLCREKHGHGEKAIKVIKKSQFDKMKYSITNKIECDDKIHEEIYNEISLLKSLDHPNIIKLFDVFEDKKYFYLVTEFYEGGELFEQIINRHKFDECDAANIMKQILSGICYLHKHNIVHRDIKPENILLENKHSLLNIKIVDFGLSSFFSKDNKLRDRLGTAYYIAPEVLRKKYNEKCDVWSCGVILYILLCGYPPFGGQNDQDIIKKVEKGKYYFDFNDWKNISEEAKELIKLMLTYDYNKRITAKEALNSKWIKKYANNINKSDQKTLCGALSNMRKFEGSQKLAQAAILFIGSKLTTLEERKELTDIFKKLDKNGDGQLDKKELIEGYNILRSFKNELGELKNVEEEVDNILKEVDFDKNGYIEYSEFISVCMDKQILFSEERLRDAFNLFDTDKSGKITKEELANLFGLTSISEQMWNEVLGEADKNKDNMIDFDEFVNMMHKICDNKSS
Chain of Protein kinase 7 (PK7), Plasmodium falciparum 3D7 (PF3D7_0213400) (Q7YTF7 1-343): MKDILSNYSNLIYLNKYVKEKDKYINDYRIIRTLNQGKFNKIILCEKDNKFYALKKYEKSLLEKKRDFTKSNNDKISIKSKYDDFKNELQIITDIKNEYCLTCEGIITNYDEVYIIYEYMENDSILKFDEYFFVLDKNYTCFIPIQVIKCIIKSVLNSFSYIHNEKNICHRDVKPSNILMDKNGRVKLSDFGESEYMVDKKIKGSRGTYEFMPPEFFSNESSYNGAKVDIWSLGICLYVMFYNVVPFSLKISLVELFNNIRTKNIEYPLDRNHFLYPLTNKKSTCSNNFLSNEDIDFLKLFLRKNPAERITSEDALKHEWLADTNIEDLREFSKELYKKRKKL
Chain of Plasmodium falciparum protein kinase 6 (PK6, PF3D7_1337100) (Q8IDW1 1-305): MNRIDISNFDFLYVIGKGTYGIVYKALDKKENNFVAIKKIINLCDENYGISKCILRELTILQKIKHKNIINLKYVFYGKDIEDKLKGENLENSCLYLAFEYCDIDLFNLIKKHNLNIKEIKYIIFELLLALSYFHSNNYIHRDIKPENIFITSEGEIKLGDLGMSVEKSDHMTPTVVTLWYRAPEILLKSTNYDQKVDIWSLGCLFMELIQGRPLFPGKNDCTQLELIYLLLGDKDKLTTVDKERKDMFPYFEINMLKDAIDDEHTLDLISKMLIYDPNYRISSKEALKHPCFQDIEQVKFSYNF

OCCN1CCN(C(=S)Nc2ccccc2)CC1
inactive: growth inhibition [1] 7% | inhibition [2] 6% | inhibition [3] 2% | outcome [5] | outcome [6] | outcome [7] | outcome [8]
active: growth inhibition [4] 97%

CCCCOc1cc2c(cc1OCC)C(C=Cc1ccc(Cl)cc1Cl)=NCC2
active: growth inhibition [1] 95% | growth inhibition [4] 97%
inactive: inhibition [2] -2% | inhibition [3] -1% | outcome [5] | outcome [6] | outcome [7] | outcome [8]

Cc1c(Oc2ccc(-n3ccnc3)cc2)ncnc1N1CCC2(CC1)CNCc1ccccc12
inactive: inhibition [2] 26% | inhibition [3] -3% | outcome [5] | outcome [6] | outcome [7] | outcome [8]
active: growth inhibition [1] 58% | growth inhibition [4] 95%

COc1ccc2c(NN=Cc3ccccc3[N+](=O)[O-])cc(C)nc2c1
inactive: inhibition [2] 14% | inhibition [3] -4% | outcome [5] | outcome [6] | outcome [7] | outcome [8]
active: growth inhibition [1] 100% | growth inhibition [4] 101%

CCNc1cc(C(=O)N[C@@H](Cc2ccccc2)[C@H](O)CNC(C)(C)Cc2cccc(Cl)c2)cc(N2CCCCS2(=O)=O)c1
inactive: inhibition [2] 17% | inhibition [3] 3% | outcome [5] | outcome [6] | outcome [7] | outcome [8]
active: growth inhibition [1] 74% | growth inhibition [4] 97%

Cc1cc(NN=Cc2ccccc2Cl)c2ccc(F)cc2n1
active: growth inhibition [1] 100% | growth inhibition [4] 101%
inactive: inhibition [2] 6% | inhibition [3] -4% | outcome [5] | outcome [6] | outcome [7] | outcome [8]

Cc1c(CNCCCNc2nc3ccccc3[nH]2)sc(C(F)F)c1Br
inactive: growth inhibition [1] 5% | inhibition [2] 9% | inhibition [3] 2% | outcome [5] | outcome [6] | outcome [7] | outcome [8]
active: growth inhibition [4] 102%

O=C(Nc1ccc(OC2CCN(Cc3ccccc3)C2)c(Cl)c1)c1cccs1 (stereo not given)
active: growth inhibition [1] 96% | growth inhibition [4] 97%
inactive: inhibition [2] 13% | inhibition [3] -2% | outcome [5] | outcome [6] | outcome [7] | outcome [8]

Cc1ccc(-c2nnc(Nc3ccc(CC(N)=O)cc3)c3ccccc23)cc1S(=O)(=O)NCC1CCCO1 (stereo not given)
active: growth inhibition [1] 64% | growth inhibition [4] 83%
inactive: inhibition [2] -6% | inhibition [3] 6% | outcome [5] | outcome [6] | outcome [7] | outcome [8]

N#Cc1ccc(NC(=O)c2ccc(C(=O)NCCCCN3CCC(c4ccc5c(c4OCCOC4CCCCO4)CCCC5)CC3)cc2)cc1 (stereo not given)
inactive: inhibition [3] -6% | outcome [5] | outcome [6] | outcome [7] | outcome [8]
active: growth inhibition [1] 97% | inhibition [2] 72% | growth inhibition [4] 99%

COc1ccc(-c2cccc(NC(=O)c3ccccc3)c2)cc1CN1CCCN(C)CC1
active: growth inhibition [4] 98%
inactive: growth inhibition [1] 25% | inhibition [2] 22% | inhibition [3] -7% | outcome [5] | outcome [6] | outcome [7] | outcome [8]

Nc1c(Cl)cc(C(O)CNCCCCCOCCc2ccccc2)cc1C(F)(F)F (stereo not given)
inactive: inhibition [2] 3% | inhibition [3] 5% | outcome [5] | outcome [6] | outcome [7] | outcome [8]
active: growth inhibition [1] 96% | growth inhibition [4] 99%

CC(=O)Nc1ccc(NC(=O)c2cc(-c3ccc(C)cc3O)n[nH]2)cc1
inactive: inhibition [2] -3% | inhibition [3] -6% | outcome [5] | outcome [6] | outcome [7] | outcome [8]
active: growth inhibition [1] 78% | growth inhibition [4] 101%

O=C(NCc1ccccc1)Nc1ccc(-c2ccc(-c3nc4ccc(C(F)(F)F)cc4[nH]3)cc2)cc1
inactive: growth inhibition [1] 23% | inhibition [2] 40% | inhibition [3] 4% | outcome [5] | outcome [6] | outcome [7] | outcome [8]
active: growth inhibition [4] 99%

Cc1[nH]c(C)c(-c2ccc(-c3ccccc3Cl)nc2)c(=O)c1Cl
inactive: inhibition [2] -1% | inhibition [3] -5% | outcome [5] | outcome [6] | outcome [7] | outcome [8]
active: growth inhibition [1] 97% | growth inhibition [4] 98%

CCN1CCN(CCCCNc2c3ccccc3nc3ccccc23)CC1
active: growth inhibition [4] 100%
inactive: growth inhibition [1] -5% | inhibition [2] 22% | inhibition [3] 8% | outcome [5] | outcome [6] | outcome [7] | outcome [8]

COc1ccc2nccc([C@@H](O)CN3CCC(NCc4cc5ccccc5[nH]4)CC3)c2c1
active: inhibition [2] 75% | growth inhibition [4] 92%
inactive: growth inhibition [1] 41% | inhibition [3] 4% | outcome [5] | outcome [6] | outcome [7] | outcome [8]

COc1ccc(-c2ccc(NC(=O)c3cccc(Cl)c3)c(F)c2)cc1CN1CCCN(C)CC1
active: growth inhibition [4] 100%
inactive: growth inhibition [1] 42% | inhibition [2] 43% | inhibition [3] 0% | outcome [5] | outcome [6] | outcome [7] | outcome [8]

O=[N+]([O-])c1ccc(C2=NN(S(=O)(=O)c3c(Cl)cc(Cl)cc3Cl)CCCC2)cc1
inactive: inhibition [2] 5% | inhibition [3] 0% | outcome [5] | outcome [6] | outcome [7] | outcome [8]
active: growth inhibition [1] 98% | growth inhibition [4] 99%

O=C(NC(CCCN1CCC(c2ccccc2)CC1)c1ccc(Cl)c(Cl)c1)c1cc(C(F)(F)F)cc(C(F)(F)F)c1 (stereo not given)
active: growth inhibition [1] 87% | growth inhibition [4] 92%
inactive: inhibition [2] 33% | inhibition [3] 3% | outcome [5] | outcome [6] | outcome [7] | outcome [8]

Cc1cccc2[nH]c(-c3cccc(-c4cccc(NC(=O)c5cccnc5Cl)c4)c3)nc12
active: growth inhibition [4] 97%
inactive: growth inhibition [1] 32% | inhibition [2] -1% | inhibition [3] 0% | outcome [5] | outcome [6] | outcome [7] | outcome [8]

O=C(Nc1ccc(Cl)cc1)c1cccc2[nH]c(C(F)(F)F)nc12
active: growth inhibition [1] 98% | inhibition [2] 84% | growth inhibition [4] 93%
inactive: inhibition [3] -6% | outcome [5] | outcome [6] | outcome [7] | outcome [8]

CCOC(=O)c1[nH]c(-c2cccc(F)c2)nc1N
active: growth inhibition [4] 98%
inactive: growth inhibition [1] 2% | inhibition [2] 0% | inhibition [3] 9% | outcome [5] | outcome [6] | outcome [7] | outcome [8]

Cc1noc(C)c1-c1cccc(CNCc2cccc(-c3cccc(-c4nc5ccc(C(F)(F)F)cc5[nH]4)c3)c2)c1
inactive: inhibition [2] 18% | inhibition [3] 5% | outcome [5] | outcome [6] | outcome [7] | outcome [8]
active: growth inhibition [1] 95% | growth inhibition [4] 101%

CC(=O)c1cccc(Nc2nc3c(C#N)c(OCc4cc(Cl)cc(Cl)c4)ccc3[nH]2)c1
inactive: growth inhibition [1] 45% | inhibition [2] 29% | inhibition [3] 0% | outcome [5] | outcome [6] | outcome [7] | outcome [8]
active: growth inhibition [4] 86%

Cn1cnc(CCNC(=O)c2ccc(-c3ccc(-c4nc5ccc(F)cc5[nH]4)cc3)cc2)c1
active: growth inhibition [4] 92%
inactive: growth inhibition [1] 15% | inhibition [2] 17% | inhibition [3] 0% | outcome [5] | outcome [6] | outcome [7] | outcome [8]

N#Cc1cc(C(=O)c2cc(Br)ccc2O)cn(C2CCCCC2)c1=O
active: growth inhibition [4] 89%
inactive: growth inhibition [1] 9% | inhibition [2] 3% | inhibition [3] 3% | outcome [5] | outcome [6] | outcome [7] | outcome [8]

N#Cc1ccc(N2CCN(C(=O)c3cccc(-c4noc(C(F)(F)F)n4)c3)CC2)nc1
inactive: inhibition [2] 18% | inhibition [3] 3% | outcome [5] | outcome [6] | outcome [7] | outcome [8]
active: growth inhibition [1] 58% | growth inhibition [4] 84%

CN1CCN(Cc2cc3cc(NC(=O)/C=C/c4cccc(Cl)c4)ccc3s2)CC1
active: growth inhibition [1] 72% | inhibition [2] 54% | growth inhibition [4] 100%
inactive: inhibition [3] 1% | outcome [5] | outcome [6] | outcome [7] | outcome [8]

CC(C)C1C(O)=C(c2ccc3ccccc3c2)C(=O)N1Cc1cccc(F)c1 (stereo not given)
inactive: inhibition [2] 3% | inhibition [3] 3% | outcome [5] | outcome [6] | outcome [7] | outcome [8]
active: growth inhibition [1] 82% | growth inhibition [4] 97%

CCCCCCN1CCC(NCc2ccc(C(F)(F)F)cc2)CC1
active: growth inhibition [4] 100%
inactive: growth inhibition [1] 47% | inhibition [2] 11% | inhibition [3] -2% | outcome [5] | outcome [6] | outcome [7] | outcome [8]

O=C(Nc1cc(F)cc(F)c1)NC1CCN(CCCCCNC(=O)[C@@H]2C[C@H]2c2ccc(Cl)c(Cl)c2)CC1
active: growth inhibition [4] 102%
inactive: growth inhibition [1] 6% | inhibition [2] 49% | inhibition [3] 6% | outcome [5] | outcome [6] | outcome [7] | outcome [8]

Cc1ccc(NC(=O)c2ccc(N3CCC(c4ccccc4C)CC3)nc2)cc1
active: growth inhibition [1] 72% | growth inhibition [4] 83%
inactive: inhibition [2] 49% | inhibition [3] 3% | outcome [5] | outcome [6] | outcome [7] | outcome [8]

CCCC(=O)NC(NC(=S)Nc1ccc([N+](=O)[O-])cc1)C(Cl)(Cl)Cl (stereo not given)
inactive: growth inhibition [1] 14% | inhibition [2] 10% | inhibition [3] 4% | outcome [5] | outcome [6] | outcome [7] | outcome [8]
active: growth inhibition [4] 93%

CC(C)CNCc1cccc(-c2cccc(CN(CCCN3CCN(C)CC3)C(=O)CCC3CCCC3)c2)c1
inactive: inhibition [2] 45% | inhibition [3] -7% | outcome [5] | outcome [6] | outcome [7] | outcome [8]
active: growth inhibition [1] 96% | growth inhibition [4] 100%

Clc1cc(Nc2ccnc3ccc(Br)cc23)ccc1Oc1ccc(Cl)c2ccccc12
inactive: inhibition [2] 6% | inhibition [3] 3% | outcome [5] | outcome [6] | outcome [7] | outcome [8]
active: growth inhibition [1] 86% | growth inhibition [4] 99%

CCOC(=O)C(C(=O)OCC)c1nc(C)ns1
inactive: growth inhibition [1] -3% | inhibition [2] 10% | inhibition [3] -3% | outcome [5] | outcome [6] | outcome [7] | outcome [8]
active: growth inhibition [4] 99%

COc1cc(CCNc2nc(NCc3cccc4ccccc34)nc(N3CCC(N)CC3)n2)ccc1O
inactive: inhibition [2] 16% | inhibition [3] 5% | outcome [5] | outcome [6] | outcome [7] | outcome [8]
active: growth inhibition [1] 59% | growth inhibition [4] 100%

Cc1nc(C(C)Nc2nncc(-c3ccc(Cl)cc3)n2)cs1 (stereo not given)
active: growth inhibition [1] 55% | growth inhibition [4] 91%
inactive: inhibition [2] -15% | inhibition [3] -2% | outcome [5] | outcome [6] | outcome [7] | outcome [8]

OC(COCc1ccc(-c2ccccc2)cc1)CN1CCCCC1 (stereo not given)
active: growth inhibition [1] 75% | growth inhibition [4] 99%
inactive: inhibition [2] 13% | inhibition [3] -1% | outcome [5] | outcome [6] | outcome [7] | outcome [8]
